FLuc modulator: counter-screen for miR-21 project: firefly luciferase inhibitors or activators. Potency, µM (series often up to 57.5 µM), for the others: at the highest dose activity change, negative = inhibition, usual class: inhibitors. purified FLuc, Km substrates, luminescence inhibition. P08659. 360,000 compounds, 6.9% hits;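 also: plate controls were vehicle for no effect and reference inhibitor for full effect; nearly all actives have a fitted effect of over 55% in size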
Target sequence (P08659 whole entry, looked up): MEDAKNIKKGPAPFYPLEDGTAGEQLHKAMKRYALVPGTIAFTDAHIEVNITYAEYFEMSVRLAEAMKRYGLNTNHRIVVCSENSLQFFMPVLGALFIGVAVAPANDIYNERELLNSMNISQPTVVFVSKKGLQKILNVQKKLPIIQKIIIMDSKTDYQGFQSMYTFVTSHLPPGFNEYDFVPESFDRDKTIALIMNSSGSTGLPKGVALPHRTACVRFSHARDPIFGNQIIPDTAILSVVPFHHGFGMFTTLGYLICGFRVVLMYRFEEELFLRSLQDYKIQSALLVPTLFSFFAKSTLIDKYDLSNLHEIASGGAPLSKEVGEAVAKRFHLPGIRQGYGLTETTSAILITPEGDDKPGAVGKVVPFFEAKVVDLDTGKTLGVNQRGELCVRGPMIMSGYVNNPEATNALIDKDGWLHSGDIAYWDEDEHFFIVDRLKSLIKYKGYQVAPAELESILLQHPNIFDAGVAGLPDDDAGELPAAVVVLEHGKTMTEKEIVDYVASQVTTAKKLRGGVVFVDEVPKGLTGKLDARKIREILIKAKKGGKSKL
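Purified P. pyralis luciferase (10nM final) with 10uM D-luciferin and 10uM ATP (Km levels) in 50mM Tris acetate pH 7.5, 10mM Mg acetate, 0.01% Tween-20, 0.05% BSA; qHTS 6-point titration, ~60 µM downward; luminescence read.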
SMN2 splice enh: increases expression of the SMN2 splice variant; HEK293 SMN2-luciferase splicing reporter, luminescence, 30-36 h; Potency, µM (titrated, usually from 46.1 µM), for the others: top-dose activity change, positive = activation, most hits filed as activators; 210,000 compounds, 2.8% hits; AID 1458; also: % of control where 0% means no effect; nearly all actives have a fitted effect of over 55% in size
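HEK293 cells carry an SMN2 […]–luciferase reporter in which exon 7 inclusion puts luciferase in frame. Cells were plated 10-12 h before compound addition, then incubated 30-36 h at 37C. ONE-Glo luminescence was read; sodium butyrate at 4.5 mM final served as control.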
NPC1 prom act: NPC1 promoter activation; Potency, µM (doses to about 9.22 µM), for the others: at the highest dose activation, usual class: activators; 320,000 compounds, 2.4% hits; Huh7 NPC1 promoter luciferase reporter, 24 h; AID 485313; also: % of control where 0% means no effect; nearly all actives have a fitted effect of over 60% in size
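In 1536-well qHTS, Huh7 cells harboring an NPC1 promoter–luciferase construct received compound for 24 h; activation was quantified by luminescence following luciferase reagent addition.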
ELG1 genotoxic: inducers of genotoxicity in HEK293T ELG1-luciferase cells | 330,000 compounds, 1.3% hits | AID 504466 | Potency, µM (titrated, usually from 46 µM), for the others: at the highest dose activity change, positive = activation, actives largely listed as activators | HEK293T ELG1-luciferase reporter, luminescence, 16 h; also: % of control where 0% means no effect; nearly all actives have a fitted effect of over 60% in size
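After overnight (16 hr) compound treatment at 37 °C, ELG1-luciferase HEK293T cells were lysed with ONE-Glo; luminescence quantified 30 min later at room temperature.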
Rab9 promoter act: activators of Rab9 promoter | Huh7 Rab9 promoter-luciferase reporter, luminescence, 24 h | Potency, µM (highest dose often 9.22 µM), for inactives: top-dose activation, negative = inhibition, hits mostly activators | 320,000 compounds, 2.8% hits; also: % of control where 0% means no effect; nearly all actives have a fitted effect of over 60% in size
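Huh7 cells stably carrying a Rab9 promoter-luciferase reporter, 1500 cells per well in OP-MEM I with 10% FBS, treated with compound 24 hours at 37C. Luciferase activity read by luminescence after 10 minutes with Amplite reagent.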
ELG1 DNA repair: ELG1-dependent DNA repair inhibition | AID 504467 | Potency, µM (top dose mostly 46.1 µM), for inactives: at the top dose activity change, negative = inhibition, most hits filed as inhibitors | 330,000 compounds, 2.3% hits | HEK293T ELG1-luciferase reporter, luminescence, 16 h; DNA damage induced by 5-fluorouridine; also: % is scaled to controls: 0 for no effect and ±100 for the full control effect; nearly all actives have a fitted effect of over 55% in size
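Step one: seed 2,000 cells per well. Step two: pin-transfer compound or DMSO alongside 5-fluorouridine. Step three: incubate 16 hr, 37 °C, 5% CO2. Step four: add ONE-Glo, wait 30 min, read luminescence.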
Numbers without * were called inactive; ? = inconclusive; · = no result given; ! = not confirmed by another sample; [ ] = another dose, or the depositor's remark. Only some compounds are listed: those with a hit (about 9.2% of all), similar ones and a draw of the others. Calls follow the shape of the dose curve; as a rule, active = well fitted curve in the direction sought with a large enough effect; inconclusive = small, poorly fitted or top-dose-only effect, or another doubt; inactive = no such curve, though single readings can be large; an effect the other way counts as inactive or inconclusive. Potency is read from the fitted curve at half-maximal effect.

SMILES	FLuc modulator	SMN2 splice enh	NPC1 prom act	ELG1 genotoxic	Rab9 promoter act	ELG1 DNA repair
COC(=O)C(C(=O)Nc1nc2ccccc2s1)C1CCCC1 (configuration not stated)	-1.2%	-4.2%	-1.6%	-6.6%	3.2%	-8.2%
CNC(=S)Nc1ccc(C)cc1	2.3%	-2.9%	-4.2%	5.2%	-2.9%	-4.0%
CCOc1ccc(OCC(=O)Nc2ccc(OC)cc2[N+](=O)[O-])cc1	3.8%	-30.1%	-14.3%	13.7%	-0.4%[1.84 µM]	?
CCc1cc(C(=O)Nc2cnn(Cc3ccccc3C)c2)no1	23.9µM*	17.8µM*	·	·	·	·
Cc1ccc2onc(CC(=O)N(C)c3ccccc3)c2c1	4.78µM*	·	·	·	·	·
CC(C)(C)C(=O)Nc1ccc(-c2csnn2)cc1	23.9µM*	·	?	?	2.82µM*	?
COc1ccc(NC(=O)CNc2cc(C)ccc2C)cc1S(=O)(=O)N1CCOCC1	-1.8%	·	-3.7%	1.0%	0.3%	-14.5%
Cc1cc(C(=O)NC(C)C2CC2)c(Cl)cc1Cl (configuration not stated)	-1.2%	·	-1.9%	-1.4%	2.5%	21.3%
CCOC(=O)N1CCN(C(=O)CSc2ccc(-c3ccc(OC)c(OC)c3)nn2)CC1	16.9µM*	2.1%	1.5%	-13.7%	5.5%	?
Nc1nc(Nc2ccc(Cl)cc2)nc2ccccc12	0.426µM*	·	0.631µM*	?	0.501µM*	?
CCOc1ccc(Nc2cc(C)c3ccccc3n2)cc1	16.9µM*	·	20.7%	10.5%	?	?
Cc1nc2sc(C(N)=O)c(N)c2c2c1CCCC2	12µM*	·	?	-18.5%	10.5%	?
CN(C)CCCN(C(=O)c1ccco1)c1nc(-c2ccc(Cl)cc2)cs1	-10.3%	·	6.5%	0.1%	-8.4%	6.2%
CCOc1ccccc1NC(=O)CSc1nnc(CCC(=O)Nc2ccccc2F)n1C	-0.3%	·	3.5%	-2.0%	-5.4%	-11.8%
CC1CCN(S(=O)(=O)c2cccc(C(=O)Nc3nncs3)c2)CC1	5.8%	·	-3.9%	-6.2%	-1.3%	-16.0%
CCOC(=O)C1CCN(S(=O)(=O)c2ccc(-c3nc4ccccc4s3)s2)CC1	21.3µM*	-28.5%	29.6%	?	17.1%	?
CCOc1ccc(CCNC(=O)c2ccc(Cl)c(S(=O)(=O)N3CCOCC3)c2)cc1OCC	-1.4%	·	-2.7%	-7.7%	-13.0%	16.4µM*
COc1ccc(Nc2cc(NCCCO)c([N+](=O)[O-])c3nonc23)cc1	-0.4%	·	-2.1%	6.4%	1.0%	0.0%
C=CCNC(=S)N1CCN(Cc2ccccc2)CC1	-0.3%	·	-7.6%	-4.7%	-19.2%	2.6%
O=C(OCC(=O)N1CCN(C(=O)COC(=O)c2ccc(O)cc2O)CC1)c1ccc(O)cc1O	-0.5%	·	-1.9%	4.4%	-0.4%	-8.1%
Cc1cc2nc(-c3cccc(NC(=O)c4ccc(Br)o4)c3)oc2cc1C	16.9µM*	-3.9%	-3.8%	17.8%	3.1%	10.9%
CCOc1ccccc1NC(=O)CN1C(=O)COc2ccc(S(=O)(=O)N3CCCCC3)cc21	3.1%	·	·	·	·	·
COC1=C(Nc2ccc(OC)cc2)C(=O)c2ccccc2C1=O	19µM*	?	27.9%	3.6%	?	28.0%
Cc1ccc(OC(C)C(=O)Nc2cc(C)on2)cc1 (configuration not stated)	19µM*	·	-0.6%	-7.8%	-1.1%	4.7%
COc1ccc(N(CC(=O)Nc2cccc(OC)c2)S(=O)(=O)c2c(C)nn(C)c2C)cc1	4.0%	-7.6%	-2.2%	-1.6%	-5.7%	-20.0%
SMILES	FLuc modulator	SMN2 splice enh	NPC1 prom act	ELG1 genotoxic	Rab9 promoter act	ELG1 DNA repair
O=C(Nc1ccccc1)N(Cc1cccs1)c1ccc(F)cc1	-11.3%	·	·	·	·	·
OCCN(CC#CCn1c2ccccc2c2ccccc21)CCO	-6.8%	·	-4.1%	0.0%	0.3%	0.0%
O=C(O)c1ccc2nc(-c3ccco3)c(-c3ccco3)nc2c1	?	-21.7%	-0.1%	-1.0%	-6.7%	1.2%
CCN(Cc1ccccc1)C(=O)c1nn(-c2ccc(OC)cc2)c(=O)c2c1c1ccccc1n2C	0.1%	-0.3%	-2.5%	-11.3%	-7.4%	18.3µM*
COc1cc(/C=N/NC(=O)c2cc(-c3ccccc3)sc2N)cc(OC)c1OC	4.78µM*	·	5.9%	-7.8%	0.1%	23.1µM*
O=C(CNc1ccccc1Cl)c1ccc(Br)cc1	16.9µM*	·	0.2%	-12.7%	0.6%	-0.7%
Cc1ccc(OCCN2C(=O)C(=O)c3cc(C)ccc32)cc1	15.1µM*	-36.2%	-11.0%	?	-12.1%	-1.4%
Cc1ccc2c(c1)C(c1ccc(F)cc1)N(C(=O)c1cc3ccccc3oc1=O)CC(=O)N2 (configuration not stated)	-1.1%	-13.7%	-8.8%	0.8%	-3.6%	-3.6%
CCOc1ccc(-c2cc(CCCC(=O)NCCc3ccc(Cl)cc3)no2)cc1	?	13.6%	·	·	·	·
O=C(COC(=O)c1ccccc1)c1ccc(Br)cc1	0.536µM*	8.4%	2.24µM*	8.9%	3.98µM*	?
CCOc1ccc(Cl)cc1S(=O)(=O)N1CCC(C(=O)NCc2cccnc2)CC1	2.3%	·	-0.3%	6.1%	-1.8%	8.2%
COc1cc2nc(-c3ccccc3C)oc(=O)c2cc1OC	?	·	-1.2%	-1.2%	-2.2%	4.7%
Cc1ccccc1Oc1ccc(Oc2ccccc2C)nn1	?	?	3.98µM*	?	?	?
Cc1cc(NC(=O)CSc2nnc(-c3ccc([N+](=O)[O-])cc3)o2)no1	-1.3%	·	14.2%	2.4%	13.3%	9.7%
Cc1nnc(SCC(=O)Nc2nsc(-c3ccccc3)n2)s1	?	15.6%	10.2%	-3.8%	16.6%	?
CN1CCN(/N=C/c2ccc(-c3ccccc3)cc2)CC1	19µM*	?	3.55µM*	8.7%	?	?
CC(C)(C)c1ccc(-c2nnc(N)s2)cc1	1.9µM*	·	1.41µM*	?	1.41µM*	?
COc1cccc(NC(=O)CSc2nc3c(oc4ccccc43)c(=O)[nH]2)c1	3.79µM*	29.1%	7.5%	5.7%	-3.5%	?
CC(OC(=O)c1nn(C)c(=O)c2ccccc12)C(=O)NC1CCCCC1C (configuration not stated)	-0.7%	·	0.6%	2.9%	0.9%	?

Screening data from PubChem.
